# FECH block – inhibitors of human ferrochelatase. P22830. purified FECH, Ni-mesoporphyrin absorbance 550 nm. calls only at 10 µM (by protocol). 20,000 tested, 3.3% active;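 active = enzyme reaction rate more than 3 SD below the solvent-only control wells on the same plate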;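 note: lower slope than DMSO wells means FECH inhibition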
# Target sequence (P22830 whole entry, looked up): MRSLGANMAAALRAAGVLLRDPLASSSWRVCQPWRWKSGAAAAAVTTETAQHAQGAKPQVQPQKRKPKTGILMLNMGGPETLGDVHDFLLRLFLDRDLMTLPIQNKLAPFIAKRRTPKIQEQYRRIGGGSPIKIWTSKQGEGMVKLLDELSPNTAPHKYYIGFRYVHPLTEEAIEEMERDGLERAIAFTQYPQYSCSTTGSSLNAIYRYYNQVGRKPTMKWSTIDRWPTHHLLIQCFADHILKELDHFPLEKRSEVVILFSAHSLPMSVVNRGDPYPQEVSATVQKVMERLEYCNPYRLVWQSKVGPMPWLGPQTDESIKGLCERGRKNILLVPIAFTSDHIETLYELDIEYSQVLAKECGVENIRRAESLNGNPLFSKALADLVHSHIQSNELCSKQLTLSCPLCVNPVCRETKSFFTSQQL
# * = called active by the depositor; i = inactive; + = active, no number. The full list was thinned out, with hits kept by preference.
SMILES,FECH block
CC(=O)c1cccc(NC(=O)Cn2c(C(=O)OC(C)C)cc3ccsc32)c1,i
COc1cccc(C(=O)N(Cc2nc3nc(C)cc(C)n3n2)c2ccc(Cl)cc2)c1,i
CCC(=O)Nc1ccccc1-c1nnc(SC(CC)C(=O)Nc2ccc3c(c2)OCCO3)[nH]c1=O (stereo not given),i
Cc1cc2cc(C(=O)NCCc3csc(-c4ncccn4)n3)ccc2o1,i
CCOCCCNC(=O)C1CCN(c2ccc(-c3cccc(C)c3)nn2)CC1,i
CCCOCCN1CCN(c2ncnc3[nH]ccc23)CC1,i
CNC(=O)c1[nH]cnc1C(=O)NC1CCCCC1,+
COc1ccc(NC(=O)CN2c3ccc(C(C)C)cc3-c3ccccc3S2(=O)=O)cc1Cl,i
Cc1cc(N2CCCN(C(=O)CSc3ncccn3)CC2)ccn1,i
CCc1ncc(CN2CCN(C(=O)c3cccc(OC)c3)CC2)cn1,i
COc1ccccc1CNc1nc2nc(CNc3ccccc3)cc(=O)n2[nH]1,i
Cc1ccc(S(=O)(=O)N2CCC3(CCCN(Cc4cccnc4)C3=O)C2)cc1 (stereo not given),i
COc1ccccc1C(=O)N(Cc1nc2nc(C)cc(C)n2n1)c1ccccc1,i
Cc1cc(N(C)C)nc(Nc2ccc(NC(=O)CCC3CCCCC3)cc2)n1,i
O=C(CN1CCN(Cc2ccccc2F)S1(=O)=O)Nc1ccc(F)cc1,i
COc1ccc(NC(=O)CN2CCCN(Cc3ccc(C)cc3)S2(=O)=O)cc1,i
CCCc1nc2nc[nH]n2c(=O)c1NC(=O)Nc1ccc(Br)c(C)c1,+
O=C1C[C@H]2CC[C@@H](CN1)N2C(=O)COc1ncnc2ccccc12,i
CCn1nc(C(=O)O)c2c1CCN(C(=O)C(c1cccnc1)N1CCCC1)C2 (stereo not given),i
Cc1ccc(CNC(=O)c2[nH]cnc2C(=O)NC2CCCCC2)o1,i
Cc1ncc(-c2c(-c3ccccc3)ncn2CCN2CCCOC2=O)[nH]1,+
O=C(Nc1nc2n(n1)C(c1ccc(Cl)cc1)C=C(c1ccc(Cl)cc1)N2)c1ccco1 (stereo not given),i
CCn1c(=O)n(Cc2cccc(OC)c2)c(=O)c2cnc(-c3ccc(OC)cc3)nc21,i
CCCc1cc(=O)n2[nH]c(CNc3cccc(C)c3)nc2n1,+
CCC(=O)Nc1ccc(Nc2nc(C)cc(Nc3ccc(C)cc3)n2)cc1,i
SMILES,FECH block
CC(C)c1cc(=O)n2[nH]c(CNc3cccc(C(F)(F)F)c3)nc2n1,+
CCOc1cccc(CN2CCN(c3nnnn3-c3ccccc3)CC2)c1O,i
COc1ccc(NC(=O)CN2CCCN(Cc3ccccc3Cl)S2(=O)=O)cc1Cl,+
CCn1c(=O)n(Cc2ccc(C)cc2)c(=O)c2cnc(-c3ccc(OC)cc3)nc21,i
COc1cccc(-c2cc(=O)[nH]c(SCc3nc(-c4ccc(Cl)cc4)oc3C)n2)c1,i
Cc1ncc(-c2c(-c3ccccc3)ncn2CCCOc2cccnc2)[nH]1,i
CCOc1ccccc1C(=O)Nc1ccccc1Sc1c(CC)c(C)nc2ncnn12,i
COc1ccc(N2C(=O)CCS2(=O)=O)cc1S(=O)(=O)N(C)Cc1ccccc1,i
COc1ccc(C2C=C(c3ccccc3)Nc3nc(NC(=O)c4ccccc4)nn32)cc1 (stereo not given),i
COc1ccc(CNC(=O)COc2nc(C)nc3oc(C)c(C)c23)c(OC)c1,i
CN(Cc1ccc2nonc2c1)C(=O)c1cn(Cc2c(F)cccc2F)nn1,i
O=C(O)c1cc(NS(=O)(=O)c2ccc(Br)cc2)cnc1N1CCCCCC1,i
Cc1ccc(-c2nc(C)cc(OCC(=O)Nc3cc(C)ccc3C)n2)cc1,i
COc1ccc(CN2CCN(C(=O)c3nc4ccccc4n(C)c3=O)CC2)c(OC)c1OC,+
CN(C)C(=O)c1ccc2c(c1)N(CC(=O)N1CCCC1)C(=O)C1CCCCN21 (stereo not given),i
COc1ccc(NCc2cc(=O)n3[nH]c(NCc4ccccc4Cl)nc3n2)cc1,i
CC(C)NC(=O)[C@@H]1C[C@H](N)CN1C(=O)c1cccc2c3c([nH]c12)CCCC3,+
COc1ccc(N2C(=O)CCS2(=O)=O)cc1S(=O)(=O)NCCC1=CCCCC1,i
CN1CCN(c2ccnc3ccccc23)CC1C(=O)O (stereo not given),i
Cc1ccc(S(=O)(=O)Nc2cnc(N3CCN(c4cccc(C)c4)C(C)C3)c(C(=O)O)c2)cc1 (stereo not given),i
COc1ccc(NC(=O)CN2CCN(Cc3ccc(F)cc3)S2(=O)=O)cc1,i
CCOc1ccc(Nc2cc(C)nc3nc(-c4cccnc4)nn23)cc1,i
CSc1nc(-c2ccc(C)cc2)c(C#N)c(N(CCO)CCO)n1,i
O=C(NC1CCCCC1)c1nc[nH]c1C(=O)NC1CCc2ccccc21 (stereo not given),+
O=C1CN(Cc2ccc(F)cc2Cl)S(=O)(=O)c2ccccc2N1Cc1ccccc1F,i
CC(C)NCc1cc(=O)n2[nH]c(NCc3ccccc3)nc2n1,i
Cc1nc(SCc2nc(-c3ccccc3)oc2C)[nH]c(=O)c1Cc1ccccc1,i
O=S(=O)(c1ccccc1)N1CCN(Cc2nc3cccnc3n2-c2ccccc2)CC1,i

# Screens as filed in PubChem.
